Structures are written as SMILES. Several values for one entry are separate records, joined by “and”; a condition that tells them apart may be missing. Equal values may be shown once. Results filed as inconclusive are left out. Where a call stands in place of a potency, no number is given. Activity calls are given as the source filed them. The call rests on the fitted dose curve; in most records, active means well fitted cell-killing curve with a large enough effect in the repeat runs; inconclusive means weak or mixed curves, or effect the other way; inactive means no such curve, though single readings can be large or run the other way.
Potency means the concentration at half of the fitted maximal effect.

This experiment can be described thus: Caspase-3/7 induction in CHO-K1 cells by small molecules, qHTS cell viability counter screen (AID 1346979). Further: nearly all actives have a fitted effect of over 35% in size. The settings on record: CellTiter-Fluor fluorescence, 17 h; series mostly up to 92.4 µM. The source says:
National Center for Advancing Translational Sciences [NCATS]
NIH Chemical Genomics Center [NCGC]
U.S. Environmental Protection Agency [EPA]
National Institutes of Environmental Health Sciences [NIEHS]
National Toxicology Program [NTP]
U.S. Food and Drug Administration [FDA]
Apoptosis is a process of programmed cell death and plays a central role in the development of multicellular organisms. It is a highly regulated process and induces cell death by activating caspases, which are the members of cysteine aspartic acid-specific protease (caspase) family. Caspases involved in apoptosis are classified by their mechanism of action as initiator caspases (caspase-2, -8, -9 and -10) and executioner caspases (caspase-3, -6, and -7). Inhibition of apoptosis results in number of cancers, autoimmune diseases, inflammatory diseases and viral infection. To identify small molecule compounds that induce apoptosis, a homogeneous, luminescent Caspase-Glo 3/7 assay was used. Wild type CHO-K1 cells were used to screen Tox21 libraries for identifying caspase-3/7 activity inducers. Also cytotoxicity of the compounds was tested in parallel by measuring the cell viability using CellTiter-Fluor assay system in the same wells.
Tox21 Assay Protocol Summary:
CHO-K1 cells were dispensed at 1,500 per well in 5uL of culture medium into white solid bottom 1536-well plates (Corning Life Sciences, Corning, NY) using a Multidrop Combi (Thermo Scientific, Waltham, MA) dispenser. The assay plates were incubated at 37 C and 5% CO2 for 5hr, and then 23nL of compounds dissolved in DMSO and positive control were transferred using a Pintool station (Wako, San Diego, CA). The assay plates were incubated at 37C and 5% CO2 for 17hr. For cytotoxicity read, after 16hr incubation at 37C, 1uL CellTiter-Fluor reagent (Promega Corporation, Madison, WI) was added to each well of the assay plates using Flying Reagent Dispenser (FRD, Aurora Discovery, San Diego, CA). After 1hr incubation at 37C and 5% CO2, the fluorescence signal was quantified using a ViewLux plate reader (PerkinElmer, Shelton, CT).
Background: qHTS replaces the single test concentration by a dilution series.
As for `CCCOC(=O)Cc1ccc(OCC(=O)N(CC)CC)c(OC)c1`, the Potency result was “inactive”. The same measure, in the same setting: the entry for `Nc1c(Cl)c(F)nc(OCC(=O)O)c1Cl` is “inactive”.

In the case of `CC(C)[C@]12CC(=O)[C@H](C)[C@H]1C2`, the Potency entry is “inactive”.

In the case of `COc1cc(CC(C)N)cc(OC)c1OC` (stereo not given), the Potency entry is “inactive”.

Take `CN(C)C(=O)Oc1cc(OC(=O)N(C)C)cc(C(O)CNC(C)(C)C)c1` (stereo not given): the Potency result is “inactive”. As to `Cc1cc(OC(=O)N(C)C)nn1C(=O)N(C)C`, the Potency entry was “inactive”. On the same count and under the same terms, the value for `CCC(=O)OC1(c2ccccc2)CCN(C)CC1` was “inactive”. Consider `CCCCCCC(=O)CCCCCC/C=C/C[C@@H](O)[C@H](O)[C@@](N)(CO)C(=O)O`, for which the activity change, negative = cytotoxicity was 4.97% [at 19 µM] (inactive).

Regarding `N#CN=C1SCCN1Cc1ccc(Cl)nc1`, the Potency result is “inactive”. On the same count and under the same terms, the value for `ClC(Cl)(Cl)Cl` was “inactive”. On the same count and under the same terms, the entry for `S=C=S` is “inactive”. On to `O=S1(=O)OCCO1`, for which the Potency entry is “inactive”.

Consider `CCCCCCC1CCOC1=O` (stereo not given), for which the Potency result is “inactive”. For the molecule `O=[N+]([O-])CCO`, the Potency result was “inactive”. As for `C=CC=O`, the Potency result is “inactive”. For the molecule `C[C@@H](N)[C@@H](O)c1ccccc1`, the Potency entry was “inactive”. For the molecule `O=c1[nH]c2ccccc2o1`, the Potency result was “inactive”. On the same count and under the same terms, the value for `OCC(Cl)CCl` (stereo not given) was “inactive”; that for `COc1cc(CCN)cc(OC)c1OC` was “inactive”; that for `[O-][Br+2]([O-])O` was “inactive”.

As for `C[C@H](CN1CCOCC1)C(C(=O)N1CCCC1)(c1ccccc1)c1ccccc1`, the Potency result was “inactive”.

Take `C[C@]12C=CC(=O)C=C1CC[C@@H]1[C@@H]2CC[C@@]2(C)[C@H]1CC[C@]2(C)O`: the Potency entry is “inactive”. On to `ClCC1CO1` (stereo not given), for which the Potency entry is “inactive”. Consider `CCCCS(=O)(=O)Cl`, for which the Potency result was “inactive”. For `COC(=O)[C@@H](N)CCCN/C(N)=N/[N+](=O)[O-]`, the Potency result was “inactive”. Still for that read-out and setting: the value for `O=P(O)(O)c1ccccc1` was “inactive”; that for `CCCOc1nn(C(=O)NS(=O)(=O)c2ccccc2C(=O)OC)c(=O)n1C` was “inactive”; that for `COc1ccc(C=O)cc1O` was “inactive”. Same read-out and setting: the entry for `O=C(Cl)OCc1ccccc1` is “inactive”. On the same count and under the same terms, the figure for `C[C@H]1CCCC(=O)CCC/C=C/c2cc(O)cc(O)c2C(=O)O1` is 46.8 µM (active) and 22.4 µM (active); for `O=C(O)c1c(Cl)ccc2cc(Cl)cnc12` it is “inactive”; for `NC(=O)CS(=O)C(c1ccccc1)c1ccccc1` (stereo not given) it is “inactive”. Regarding `CCCOC(=O)c1cncn1C(C)c1ccccc1` (stereo not given), the Potency entry was “inactive”. As to `CCNc1nc(Cl)nc(NC(C)(C)C)n1`, the Potency result is “inactive”. Still for that read-out and setting: the value for `COP(=O)(OC)O/C(C)=C/C(=O)N(C)C` was “inactive”; that for `CC1NCCOC1c1ccccc1` (stereo not given) was “inactive”; that for `CCCC(C)(COC(N)=O)COC(N)=O` was “inactive”.

Turning to `CC(C)(N)Cc1ccccc1Cl`, the Potency result is “inactive”. Consider `BrCC1CO1` (stereo not given), for which the Potency entry is “inactive”. On the same count and under the same terms, the value for `CN1C(=O)COc2c(C(=O)NC3CN4CCC3CC4)cc(Cl)cc21` (stereo not given) was “inactive”.

These data come from PubChem BioAssay (Tox21).
